# Screening results from PubChem BioAssay.
# mHTT CaM bind: mHTT-calmodulin interaction abrogation; P42858; AlphaScreen His-mHTT/GST-CaM binding, luminescence; inhibition, % at 15 µM; actives 3.6% (n = 190,000); AID 1671202;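 further: 0% = both proteins with DMSO and 100% = one protein alone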
# Pf apPOL block: Pf-apPOL DNA polymerase inhibition; AID 1794808; inhibition, % at 10 µM; actives 0.25% (n = 210,000); Recombinant Pf-apPOL, molecular beacon fluorescence, 1.5 h
# An asterisk follows results filed as active; . = no result shown. Sampled rows, rich in hits. Any-hit rate of the full collection: about 3.6%. No stated cut-off is given here; in the data, active means inhibition above about 50%; inactive means the rest.
SMILES,mHTT CaM bind,Pf apPOL block
Cc1ccc(C(=O)N2CCN(C(=O)c3ccccc3)C2c2ccc(N(C)C)cc2)cc1 (stereo unspecified),40,6
COc1ccccc1CNS(=O)(=O)c1ccc2[nH]c3c(c2c1)CCCC3,64*,-1
CC(=O)N/C(=C\c1ccc2c(c1)OCO2)C(=O)Nc1ccc([N+](=O)[O-])cc1,5,5
Cc1nc(C(=O)N2CCOCC2)c(C)n1C1CCN(S(C)(=O)=O)CC1,0,-9
CC(C)(C)c1ccccc1OCC(O)CN1CCN(c2ccccc2)CC1 (stereo unspecified),99*,-1
COc1ccc(C2/C=C\CN(C(=O)C3CCCC3)[C@@H](C)C(=O)N2Cc2ccc(F)cc2)cc1 (stereo partly specified),43,-2
Cc1cccc(C)c1NC(=O)CN1C(=O)c2ccc([N+](=O)[O-])cc2C1=O,0,0
O=C(NCc1ccc(F)cc1)c1ccc(Cl)cc1[N+](=O)[O-],0,0
CCN1CCN(C2CC(=O)N(c3cccc(Cl)c3)C2=O)CC1 (stereo unspecified),3,-5
N#CC1=C(N)C(C#N)(C#N)C(c2cccnc2)C2CCCC=C12 (stereo unspecified),5,7
O=C1CCCC(O)=C1C(C#Cc1ccccc1)C1=C(O)CCCC1=O,87*,-2
O=c1[nH]cnc2nc(N3CCOCC3)[nH]c12,6,-4
CCC1=NN(C(=O)c2ccncc2)C(O)(c2ccc(Br)cc2)C1 (stereo unspecified),42,-2
CC(C)(C)C(=O)C=C1C(=O)Nc2ccc(Br)cc21,.,-1
CCN(CC)CCNC(=O)C1CCN(Cc2ccc(Cl)cc2)CC1,0,2
COc1ccc(-c2csc(Nc3cccc(O)c3)n2)cc1OC,68*,3
O=C(NC1CCCCCC1)c1c[nH]c2ccc(S(=O)(=O)N3CCc4ccccc43)cc2c1=O,49,-6
NC(=O)c1ccc(NC(=O)CSc2ccccn2)cc1,-4,-3
O=C(CSc1nc2c(c(=O)n1-c1ccccc1)SCC2)N1CCc2ccccc21,2,0
O=C1NC(=S)N/C1=C/c1cc(Br)c(Sc2ccc(Cl)cc2)o1,4,.
Cc1cc2oc(=O)cc(-c3cc4ccccc4o3)c2cc1O,6,3
Cc1cccc(N=Cc2cc(Cl)cc([N+](=O)[O-])c2O)c1,14,-4
Cc1ccccc1C1C2=C(CC(C)(C)CC2=O)NC2=C1C(=O)CC(C)(C)C2,2,-8
COc1ccccc1C1C=C(c2ccc(I)cc2)Nc2nnnn21 (stereo unspecified),3,1
COCC(=O)N1CCc2cn(CC(C)C)c3cccc(c23)C1,76*,-7
SMILES,mHTT CaM bind,Pf apPOL block
O=C(c1ccccc1Cl)N1N=C2CCCCC2C1(O)C(F)(F)F (stereo unspecified),-2,-1
Cc1cccc(NC(=O)N2CC3CCCN3c3ccccc32)c1 (stereo unspecified),74*,0
COc1ccc(/C=C2/C(=O)ON=C2C)cc1Br,14,-12
Cc1cc(NC(=O)c2ccc(Oc3ccc(C(=O)Nc4cc(C)on4)cc3)cc2)no1,-12,3
COc1ccc(C2=NN(CCc3ccccn3)C(=O)C2)cc1,87*,0
O=C(NCCc1ccccc1)C1Cc2ccccc2N2CCOCC12 (stereo unspecified),0,-3
Cc1cccc(-c2ncccc2CNC(=O)c2cccc(F)c2)c1,-11,2
c1ccc(CCNc2ncnc3ccccc23)cc1,-5,-9
CNC(=S)N1CCCCC1,-9,.
Cc1c(C#N)sc2nc(-c3ccccc3)nc(N=CN(C)C)c12,-4,-4
Cc1ccc(C)c(NC(=O)N2CCC3(CC2)Nc2cc(F)ccc2-n2cccc23)c1,31,-6
CCCCSc1nnc2c(n1)OC(/C=C/c1ccco1)Nc1ccccc1-2 (stereo unspecified),32,16
O=[N+]([O-])c1ccc(Sc2cccs2)c([N+](=O)[O-])c1,64*,.
O=C(Cn1nnc(-c2ccccc2)n1)Nc1cccc([N+](=O)[O-])c1,7,-3
COc1ccc(C(CCN2CCCCC2)c2c(O)cc(OC)cc2OC)cc1 (stereo unspecified),-1,-8
Nc1ccc(Cc2ccc(N)c(O)c2)cc1O,87*,60*
CCCn1c(NC(=O)c2ccco2)nc2ccccc21,31,-4
Cc1ccnc(N2CCCC(C(=O)N3CCN(c4cc(Cl)ccc4C)CC3)C2)n1 (stereo unspecified),90*,-5
COC1=CC(=Cc2c(N)n3nc(-c4ccccc4C)sc3nc2=O)C=CC1=O,57*,-1
OCCNc1nc(NCCc2cccs2)nc2c1cnn2-c1ccc(F)cc1,56*,-5
COc1ccc(S(=O)(=O)N2CC3CN(C(=O)c4cccc(F)c4)CC(C2)O3)cc1,4,1
Cc1nc(-c2nnc(NC(=O)CCSc3ccccc3)o2)cs1,12,8
CC(C)(C)c1cc(O)c(O)c(Br)c1,7,-2
COc1ccc(N2CCN(CC(O)COc3ccc(Cl)cc3C)CC2)cc1 (stereo unspecified),76*,-2
COc1ccc(C=C2Oc3cc(OC(=O)C(C)C)ccc3C2=O)c(OC)c1OC,26,-4
SMILES,mHTT CaM bind,Pf apPOL block
O=C1C=CC(=NS(=O)(=O)c2ccccc2)C=C1Br,57*,-5
O=C1NCCc2c1[nH]c1ccc(C#Cc3ccccc3)cc21,97*,-31
Cc1ccc(C)c(CNC(=O)CCc2conc2-c2ccc(F)cc2)c1,-12,-2
O=C(COc1ccc(Cl)cc1)Nc1ccc(-c2nnc3n2CCCCC3)cc1,5,-4
O=C(c1cccs1)N1CCN(c2cc(N3CCCCC3)c(F)cc2[N+](=O)[O-])CC1,51*,-5
CC(=O)N1CCc2sc(S(=O)(=O)N3CCN(c4ccccc4Cl)CC3)cc2C1,81*,-5
Cc1nc(C2CCCN(Cc3ccc(C)o3)C2)n[nH]1 (stereo unspecified),21,2
Cc1sc2c(c1C)C(=O)NC1(N2)C(=O)N(Cc2ccccc2F)c2ccccc21 (stereo unspecified),53*,16
O=C(Nc1ccc(F)cc1)c1cc([N+](=O)[O-])nn1Cc1ccccc1,3,-8
O=C(NCCc1ccccc1)N1CCCC1c1ccccc1Cl (stereo unspecified),8,9
O=C1C(=Cc2ccc(Br)cc2)Oc2c1ccc(O)c2CN1CCCC1,34,-61
COc1ccc(-c2csc(Nc3ccc(S(N)(=O)=O)cc3)n2)cc1,52*,-4
COc1cc(C=C2SC(=S)N(c3cccc(O)c3)C2=O)ccc1O,81*,-81
CN1CC=C2C(C#N)=C(N)C(C#N)(C#N)C(c3cccc(Cl)c3)C2C1 (stereo unspecified),9,-3
O=C(CSc1nnc(-c2ccco2)c(-c2ccco2)n1)Nc1cnc2ccccc2c1,93*,-1
